Shown are actives, neighbours in structure and some others; about 2.4% of the full set was active somewhere.
M1 PAM = positive allosteric modulators of human M1 muscarinic receptor; P11229; CHO-K1 hM1, Fluo-8 calcium fluorescence, ACh EC20; 0% = ACh EC20, 100% = maximal ACh; activation, % at 3 µM; actives 0.088% (n = 360,000); in the data active = activation above about 19%, passing the limit was not always enough
Target sequence (P11229 whole entry, looked up): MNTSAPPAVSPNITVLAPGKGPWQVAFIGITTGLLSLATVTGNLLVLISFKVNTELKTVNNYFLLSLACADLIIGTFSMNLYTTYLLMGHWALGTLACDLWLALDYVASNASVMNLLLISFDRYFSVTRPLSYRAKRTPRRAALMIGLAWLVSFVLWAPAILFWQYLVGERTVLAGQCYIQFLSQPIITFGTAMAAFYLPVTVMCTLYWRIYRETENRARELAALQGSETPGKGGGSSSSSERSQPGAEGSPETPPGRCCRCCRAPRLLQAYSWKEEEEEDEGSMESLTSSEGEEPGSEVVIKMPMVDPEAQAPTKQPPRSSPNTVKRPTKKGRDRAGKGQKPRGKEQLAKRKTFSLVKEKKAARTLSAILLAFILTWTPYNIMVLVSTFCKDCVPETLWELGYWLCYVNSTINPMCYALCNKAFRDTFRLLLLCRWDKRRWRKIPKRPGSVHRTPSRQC
CHO-K1 Ca ag = counter-screen for M1 agonists: effect in parental CHO-K1 cells; activation, % at 3 µM; AID 602248; actives 0.48% (n = 360,000); Fluo-8 calcium fluorescence; scaled to maximal ATP response, vehicle zero; in the data active = activation above about 15%;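 note: untransfected CHO-K1 host cells lacking M1 receptor as counterscreen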
CHO-K1 Ca antag = counter-screen for M1 antagonists: effect in parental CHO-K1 cells. ATP-induced calcium, Fluo-8 fluorescence. inhibition, % at 3 µM. actives 0.6% (n = 360,000);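 active = inhibition above a per-plate cutoff, the plate's mean sample inhibition plus 3 SD, cut at about 24% in these data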;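 note: 0% = DMSO plus EC80 ATP and 100% = DMSO alone without ATP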
M1 PAM parental = M1 PAM counterscreen hit in parental CHO-K1 cells | AID 602247 | actives 0.02% (n = 360,000) | ATP EC20, Fluo-8 calcium fluorescence; 0% at ATP EC20, 100% at ATP max | activation, % at 3 µM;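 active = activation above the run cutoff, the mean activation of all test compounds plus 3 SD, cut at about 40% in these data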;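 note: peak over basal fluorescence ratio in a 140 s read after ATP addition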
M1 antag = human CHRM1 antagonism | actives 1.3% (n = 360,000) | CHO-K1 hM1, Fluo-8 calcium fluorescence, ACh EC80 antagonist | AID 588852 | P11229 | inhibition, % at 3 µM;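 active = percent inhibition above its own plate's cutoff, namely the mean of that plate's compound wells plus 3 SD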;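 note: peak over basal fluorescence ratio during 140 s after agonist addition; 0% = ACh EC80 plus DMSO and 100% = DMSO alone without agonist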
M1 ag = human M1 muscarinic receptor agonism | actives 0.33% (n = 360,000) | CHO-K1 hM1, Fluo-8 calcium fluorescence, agonist mode; 0% DMSO, 100% acetylcholine EC100 | P11229 | activation, % at 3 µM;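 active = activation above the run's mean compound activation plus 3 SD, cut at about 16% in these data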;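 note: peak over basal fluorescence ratio within a 140 s kinetic read after compound addition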
The depositor's hits bear a star.

SMILES | M1 PAM | CHO-K1 Ca ag | CHO-K1 Ca antag | M1 PAM parental | M1 antag | M1 ag
N#CC1(NC(=O)CSc2nnc(Nc3ccccc3F)s2)CCCC1 | 3 | 1 | -3 | 8 | -6 | 0
CCN(CC)C1CCN(C(=O)c2cc(COc3ccccc3SC)on2)C1 (stereo not drawn) | -17 | 1 | -8 | 7 | 56* | 1
FC(F)(F)c1cc(CCN2CCNC[C@@H]2CC2CCCCC2)cc(C(F)(F)F)c1 | -8 | 0 | -16 | 20 | 36* | 12
Cn1c(=O)c2[nH]c(C3CC3)nc2n(C)c1=O | 8 | 0 | 8 | -18 | 3 | 0
O=C(CCCN1C(=O)NC2(CCCC2)C1=O)Nc1ccc(F)cc1 | 8 | 0 | 4 | 1 | 10 | -1
Cc1cccnc1NC(=O)CCc1c[nH]c2ccccc12 | 11 | 0 | 24* | -33 | -2 | 2
Cc1c(C(=O)OCC(=O)Nc2ccc(C(N)=O)cc2)cccc1[N+](=O)[O-] | 7 | 3 | 2 | 7 | -7 | -2
O=C(CN1C(=O)NC2(CCCC2)C1=O)Nc1ccc(C(F)(F)F)cc1 | 14 | 0 | -1 | -2 | 5 | 2
CCCCn1c(N)c(N(CCC(C)C)C(=O)c2cc(S(=O)(=O)N3CCOCC3)ccc2F)c(=O)[nH]c1=O | 21* | 0 | -2 | 6 | -31 | 2
COCCNC(=O)c1ccc(N2CC3CC(C2)c2cccc(=O)n2C3)c(NC(=O)c2cc(OC)cc(OC)c2)c1 (stereo not drawn) | 16 | 0 | -21 | 22 | -17 | 0
CSc1ccc(OC2(C)CCN(Cc3ccc4c(c3)OCCO4)C2)cc1 (stereo not drawn) | -23 | 1 | 4 | -9 | 22 | -7
O=C(COC(=O)c1cc(-c2ccccc2)nc2ccccc12)NCC1CCCO1 (stereo not drawn) | 3 | 1 | -9 | 2 | -3 | -5
CCOc1ccc(C2C(C(=O)OC)=CN(C(C)c3ccccc3)C=C2C(=O)OC)cc1 (stereo not drawn) | -3 | -1 | -24 | 0 | 3 | -5
O=C(Nc1cccc(Cl)c1N1CCOCC1)c1cccnc1Cl | 11 | 22* | -1 | 8 | -2 | 4
COc1cccc(OCc2cc(C(=O)N(Cc3ccccc3)CC3CC3)no2)c1 | -4 | 4 | -18 | 8 | 7 | 0
CN(C)CCO[C@@H](c1ccc(Cl)cc1)c1ccccn1 | -27 | 0 | 4 | -21 | 44* | -9
CCOC(=O)c1c(C)[nH]c(C(=O)COC(=O)C2CC2)c1C | -12 | 0 | 13 | -24 | 31* | 0
CCOC(=O)Cn1nc(C)c(NC(=O)CCc2ccc(OC)cc2)c1C | 17 | 17* | -7 | 16 | -13 | -8
CNC(=O)C(=O)NCCc1ccc(Cl)cc1 | 21* | 1 | -6 | 13 | -4 | -4
COc1ccc(CN2CCC(Oc3ccc(C(=O)N4CCCC4)cc3)CC2)c(F)c1 | -23 | 1 | -8 | 3 | 61* | -6
Cc1ccc(C)c(S(=O)(=O)NCc2ccc3c(c2)OCO3)c1 | 9 | 0 | 22 | -23 | -17 | 0
Cc1cc(C)c(C)c(S(=O)(=O)N2CCN(C(=O)c3cc(S(=O)(=O)N4CCOCC4)ccc3F)CC2)c1C | 6 | 2 | -13 | 15 | -6 | -3
c1ccc(CN2CCC(N3CCN(Cc4ccc5c(c4)OCO5)CC3)CC2)cc1 | -18 | 4 | -10 | 11 | 24 | -4
COc1ccccc1NC(=O)COC(=O)C1CCCC1 | 8 | -1 | 12 | -2 | 1 | -1
CC(C)[N+](C)(C)CC#CC(O)(c1ccccc1)c1ccccc1 | -25 | 0 | -8 | 8 | 99* | -7
SMILES | M1 PAM | CHO-K1 Ca ag | CHO-K1 Ca antag | M1 PAM parental | M1 antag | M1 ag
N#Cc1cc(C(=O)c2cc(F)ccc2O)cn(-c2nccs2)c1=O | -17 | 55* | 21 | -9 | 34 | 54*
CCOC(=O)C1C(=O)C=C(/C=C/c2ccc(N(C)C)cc2)CC1c1ccccc1 (stereo not drawn) | -7 | 22* | 14 | 6 | 21 | 18*
CC(=O)c1sc(NC(=O)CN2C(=O)C3CCCCC3C2=O)nc1-c1ccccc1 (stereo not drawn) | -3 | 3 | -14 | 8 | -2 | -3
O=C(O)C1CCCCC1C(=O)NCCc1ccc(F)cc1 (stereo not drawn) | 2 | 0 | -11 | 0 | 3 | -2
CCN(C(=O)C1CCN(c2nc(-c3ccc(OC)cc3)no2)CC1)c1ccc(OC)cc1 | -21 | 6 | 10 | 12 | 42* | 4
C[C@@H](NC(=O)c1nc[nH]c1C(=O)NCC(=O)OCc1ccccc1)c1ccccc1 | -13 | 8 | -1 | -9 | 33* | -2
Cc1ccc(NC(=O)CCC(=O)c2ccc(Cl)s2)nc1 | -2 | 0 | -10 | 11 | 5 | -6
Cc1c([N+](=O)[O-])nnn1-c1cc(Cl)cc(Cl)c1 | 6 | -1 | -16 | 14 | -9 | -7
COc1ccccc1C(=O)N1CCN(Cc2cn[nH]c2-c2ccc(F)cc2F)CC1 | 3 | 1 | -12 | 27 | -1 | -5
COc1ccc(F)c(CN2CCCC(CO)(Cc3cccc(Cl)c3)C2)c1 (stereo not drawn) | 6 | 1 | 1 | 2 | -9 | -4
CC(=O)C(Sc1ncnc2sc3c(c12)CCCC3)C(C)=O | 11 | 0 | -19 | 18 | -17 | -7
O=C(NCc1ccccc1)C1CCCN(c2ncnc3c2nc2n3CCCCC2)C1 (stereo not drawn) | 6 | 1 | 0 | 1 | 1 | -3
Fc1ccc(-c2nc3c4ccccc4ccn3c2Cc2cccc(Cl)c2)cc1 | 4 | 0 | -25 | 7 | -29 | -1
O=C(Nc1ccccc1)Nc1ccc(Cl)c(S(=O)(=O)N2CCOCC2)c1 | -11 | 18* | 10 | -7 | 23 | 3
CC(=O)N1c2ccc(S(=O)(=O)NCCc3ccccc3)cc2CC1C (stereo not drawn) | -14 | 10 | 11 | -3 | 29* | 1
CCN1C(=O)C(=O)N(CC(=O)c2[nH]c(C)c(C(C)=O)c2C)C1=O | 1 | 0 | -4 | -1 | 2 | -3
O=C(CN1C(=O)COc2ccccc21)NCCN1CCOCC1 | 1 | 0 | -7 | 16 | 4 | -6
Cc1ccc(S(=O)(=O)N2CCC(C(=O)N3CCC[C@H]3C(=O)NC3CCS(=O)(=O)C3)CC2)cc1 (stereo partly drawn) | -17 | 2 | 0 | 15 | 54* | -2
Nc1cccc(-c2cn(-c3cc4cc(C#CC5(O)CCCCC5)ccc4oc3=O)nn2)c1 | -17 | 6 | -12 | 25 | 25 | -1
Cc1ccccc1NC(=O)c1ccc(C)c(S(=O)(=O)NCc2cccnc2)c1 | 10 | 5 | -5 | 6 | -6 | 22*
CN1\C(=C/C=C/C=C/C=[N+](C)C)C(C)(C)c2ccccc21 | -20 | 26* | 14 | -4 | 47* | 53*
Cc1c(C(=O)NCC2COc3ccccc3O2)oc2ccc(S(=O)(=O)N3CC(C)CC(C)C3)cc12 (stereo not drawn) | -9 | 0 | 4 | -11 | 14 | -4
